These results are taken from PubChem BioAssay AID463173 (ICCB-Longwood Screening Facility, Harvard Medical School, 2010).

Structures are written as SMILES. In all, about 52,000 compounds went through this assay and about 1,700 (3.3%) were called active. This is one part of a sample in which actives are shown more often than they occur. Values without a mark were called inactive. Rule as the data show it: active = survival mostly below about 52% (no sharp cut-off); inactive = mostly above about 56%.

The test concerns Wild type. Briefly: growth inhibition of S. aureus wild type versus tarO mutant, primary screen, teichoic acid synthesis inhibitors, RN4220, OD600 (AID 463173). Conditions: S. aureus RN4220 wild type/DeltatarO growth, OD600, 18 h, stronger effect = lower value, screened at 18.75 µg/mL (by protocol).
As to `Cc1nc2ccn(Cc3cccs3)c(=O)c2cc1C(=O)Nc1ccccc1`, the survival is 91%.
The result for `O=C(COc1ccccc1)OCc1cc(=O)n2nc(-c3cccs3)sc2n1` reads 75%.
As to `CCc1nc2ccccc2n1CCCCOc1cccc(C)c1`, the survival was 12% (active).
For `COc1cc(OC)c(NS(=O)(=O)c2c(C(=O)N3CCC(C)CC3)c(C)n(C)c2C)cc1Cl` the value was -1% (active); for `COC(=O)c1ccc(NC(=O)C(C)N2Cc3ccccc3C2=O)cc1` (stereo not drawn), 53%.
Consider `Nc1nc(Nc2ccccc2F)sc1C(=O)c1ccc(Cl)cc1`, for which the survival is -7% (active).
On to `COc1ccc(OCc2nc3ccccc3n2Cc2ccccc2Cl)cc1`, for which the survival is 72%.
Turning to `Cc1cccc(OCCCCn2c(C3CC(=O)N(c4ccccc4Cl)C3)nc3ccccc32)c1` (stereo not drawn), the survival is 17% (active).
With `COc1ccc(C(=O)N2CCC(C(=O)Nc3ccc(Cl)cc3)CC2)cc1`, the survival is 122%.
`COc1ccccc1NC(=O)CCn1nc(-c2ccccc2OC)c2c(C)cc(C)nc21`: the survival was 111%.
With `Cc1ccc(NC(=O)CN2C(=O)C(c3ccc(F)cc3)=NC2(C)C)c(C)c1`, the survival is 85%.
As for `COc1ccccc1NC(=O)c1c(NC(=O)c2cccs2)sc2c1CCC(C(C)(C)C)C2` (stereo not drawn), the survival is 118%.
For `Cc1ccc(-c2nnc(SCC(=O)c3ccc(Cl)cc3)n2-c2ccccc2)cc1`, the survival is 94%.
Take `CC(=O)N1CCc2c(sc3c2c(=O)n(-c2ccccc2C)c(=O)n3CC(=O)Nc2ccccc2)C1`: the survival is 69%.
Take `O=C(CSc1nc2c([nH]c3ccccc32)c(=O)n1-c1ccccc1)N1CCCCC1`: the survival was 69%.
Regarding `Cc1ccc(Nc2ncnc3c2nc2n3CCCC2)c(Br)c1`, the survival was 111%.
Take `Cc1cccc(N2CCN(CCCNC(=O)Cn3ncc4c([nH]c5ccccc54)c3=O)CC2C)c1` (stereo not drawn): the survival was 101%.
For the molecule `COC(=O)/C=C1/C(=O)N(C(C)=O)c2ccccc21`, the survival was 108%.
Consider `COc1ccc(NC(=O)C(Cc2ccccc2)n2cccc2)cc1OC` (stereo not drawn), for which the survival was 82%.
Take `COc1cc(C(=O)N2CCC(c3ccncc3)CC2)cc(OC)c1OC`: the survival was 78%.
Consider `Cc1ccc(C)c(NC(=O)N2CCN(C(=O)c3nsc4ccccc34)CC2)c1`, for which the survival was 69%.
As to `COC(=O)c1c(NC(=O)CCCOc2ccccc2)sc2c1CCC(C)C2` (stereo not drawn), the survival was 20%.
For `O=C(Cn1c(=O)nc(-c2ccccc2)c2ccccc21)NCCCc1ccccc1` the value was 60%; for `CCOc1ccc(Cn2c(=O)oc3ccccc32)cc1`, 114%.
As for `COc1cccc(CNC(=O)Cn2c(SCC(=O)Nc3ccc(F)cc3)nc3ccccc32)c1`, the survival is 0% (active).
In the case of `CC(=O)N1CCC2(CC1)OC(=O)C(C)=C2C(=O)NCc1ccccc1Cl`, the survival was 70%.
In the case of `Cc1cccc(Cn2cccc2CNS(=O)(=O)c2ccc(Br)cc2)c1`, the survival is 64%.
For `CCc1nn2c(-c3ccco3)ccnc2c1-c1ccc(F)cc1` the value was 71%; for `Fc1ccc(-c2cn3cc(Cc4ccccc4Cl)sc3n2)cc1`, 53%; for `CC1CCN(C(=O)CSc2nc3c([nH]c4ccccc43)c(=O)n2-c2ccccc2)CC1`, 83%.
Consider `Cc1ccc(C)c(CSc2nc3ccncc3n2Cc2nc(-c3ccccc3Cl)oc2C)c1`, for which the survival was 61%.
On to `CCC1CCCCN1C(=O)Cn1c(=O)cc(C(F)(F)F)c2c(C)nn(C)c21` (stereo not drawn), for which the survival was 68%.
For `CCOc1ccccc1CN1CCc2nc(N3CCN(C)CC3)ncc2C1`, the survival is -4% (active).
For the molecule `CCCN1C(=O)C(O)(CC(=O)c2ccc(OC)c(OC)c2)c2ccccc21` (stereo not drawn), the survival was 130%.
Turning to `CCCCCSc1nc2sc3c(c2c(=O)n1-c1ccc(OC)cc1)CCN(C(C)=O)C3`, the survival is -21% (active).
Consider `O=C(NC1CC(=O)N(c2ccc(Cl)cc2)C1)c1ccc(S(=O)(=O)N2CCOCC2)cc1` (stereo not drawn), for which the survival is 91%.
For the molecule `Cc1nn(C)c(C)c1NC(=O)CSc1nccc(-c2ccc(Cl)cc2)n1`, the survival was 100%.
On to `CCOc1ccc(-n2c(SCC(=O)Nc3cc(C)on3)nc3c([nH]c4ccccc43)c2=O)cc1`, for which the survival is 69%.
With `Cc1ccc(Cl)cc1NC(=O)Nc1nnc(N(C)Cc2ccccc2)s1`, the survival is 93%.
With `CCN(C(=O)C1CCC(CNS(=O)(=O)c2cccc3nsnc23)CC1)c1ccccc1` (stereo not drawn), the survival was 76%.
For the molecule `COc1cccc(NC(=O)C2CCC(CNS(=O)(=O)c3ccc4c(c3)CC(C)N4C(C)=O)CC2)c1` (stereo not drawn), the survival was 95%.
On to `CCCc1oc(C(=O)O)cc1CN1CCOCC1`, for which the survival is 117%.
As to `Cc1ccc(-c2nc3sc(CCNS(=O)(=O)c4cc(F)ccc4F)c(C)n3n2)cc1`, the survival was -4% (active).
Turning to `Cc1ccc(-n2nc(C)c3c(C)cc(=O)n(CC(=O)NC(C)c4ccccc4)c32)cc1` (stereo not drawn), the survival was 143%.
In the case of `Cc1ccc(-c2nc3ccccn3c2Nc2ccc3c(c2)OCCO3)o1`, the survival was 62%.
Consider `O=C(CCC1N=C2c3ccccc3N=C(SCc3ccccc3Cl)N2C1=O)N1CCN(c2ccccc2)CC1` (stereo not drawn), for which the survival is 65%.
On to `CCc1ccccc1N1CC(c2nc3ccccc3n2CCCCOc2ccccc2OC)CC1=O` (stereo not drawn), for which the survival is 93%.
Take `CC(C)(C)OC(=O)N1CCC(c2c(C(=O)N3CCN(c4ccccn4)CC3)cnn2-c2ccc(F)cc2F)CC1`: the survival is 71%.
For `CC(C)Oc1ccc(CNC(=O)c2ccc(NC(=O)N3CCSc4ncccc43)cc2)cc1`, the survival is 1% (active).
With `COc1ccccc1NC(=O)COC(=O)CC(C)(C)CC1=NS(=O)(=O)c2ccccc2N1`, the survival is -3% (active).
Take `O=C(NCc1ccc(F)cc1)C(=O)NCC(c1ccco1)S(=O)(=O)c1cccs1` (stereo not drawn): the survival is 0% (active).
For `COc1ccc(-n2c(SCC(=O)NCc3ccco3)nc3c([nH]c4ccccc43)c2=O)cc1`, the survival is 75%.
`CCOc1ccc(S(=O)(=O)c2cc3cccc(OCC)c3oc2=O)cc1`: the survival is 81%.
For `O=C(c1ccc2c(c1)N(Cc1ccc(Cl)cc1)C(=O)c1ccccc1S2=O)N1CCOCC1` (stereo not drawn), the survival is 83%.
With `Cc1ccccc1OCCCCn1c(C2CC(=O)N(c3ccccc3Cl)C2)nc2ccccc21` (stereo not drawn), the survival was 59%.
For `CCC(CC)C(=O)N1CCN(Cc2ccccc2)CC1` the value was 108%; for `O=C(Nc1ccccc1C(=O)OCc1cc(=O)n2c3c(sc2n1)CCCC3)c1ccccc1`, 94%.
Turning to `O=C(COc1ccccc1Cl)OCc1cc(=O)n2nc(C3CCCCC3)sc2n1`, the survival was 71%.
